The whole screen tested about 320,000 compounds, of which about 2,100 (0.66%) were called active. Not shown: some 53% with an inconclusive outcome. The call rests on the fitted dose curve; in most records, active means well fitted inhibition curve with a large enough effect in the signal ratio, with a control signal flat (not every such curve was filed as active); inconclusive means small, poorly fitted or top-dose-only effect, or effect the other way, or a change in a side signal; inactive means flat fitted curve, though single readings scatter; the % refers to the signal ratio. What follows is part of a selection rich in actives, with near analogues and random picks from the rest.
Assay: qHTS Assay for Lipid Storage Modulators in Drosophila S3 Cells;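 on cell number change: cells counted by Cell Tracker Red CMTPX staining in the red channel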; on lipid storage change, negative = inhibition: on the % scale 0 is the no-effect control and ±100 the full control effect
Settings: BODIPY lipid droplet fluorescence, 18-24 h, cells fed with added oleic acid; cell number change: measured here: cell count max response; series mostly up to 46.1 µM; lipid storage change, negative = inhibition: at the top concentration
How it was run: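 Drosophila S3 cells got compounds at several concentrations plus oleic acid (400 uM solution). Laser-scanning cytometry with 488 nm excitation read lipid droplets at 500-530 nm and cells at 575-640 nm. Percent activity was relative to 20 uM Triacsin C.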
Potency means the concentration at half of the fitted maximal effect.

| Structure (SMILES) | lipid storage change, negative = inhibition | cell number change [%] | Potency | outcome |
| --- | --- | --- | --- | --- |
| CC(NC(=O)Cc1ccc(S(=O)(=O)N2CCOCC2)s1)c1ccc(Cl)c(Cl)c1 (stereo not drawn) | 4.21% (inactive) | -8.77 | – | – |
| CC(C(=O)N1CCCC1)N(c1ccccc1)S(C)(=O)=O (stereo not drawn) | 18.2% (inactive) | -11.5 | – | – |
| Nc1cccnc1Sc1cccc(Cl)c1 | – | -17.5 | – | inactive |
| CCc1ccccc1NC(=O)c1cnc2n(c1=O)CCS2 | 18.3% (inactive) | -5.43 | – | – |
| CCC(O)C1CCN(C(=O)c2cc(COc3ccc4ncccc4c3)on2)CC1 (stereo not drawn) | – | – | – | inactive |
| O=C(O)c1cccc(Oc2ccccc2[N+](=O)[O-])c1 | 9.92% (inactive) | -2.25 | – | – |
| CCN(CC)C(=O)c1cccc(NC(=O)CC23CC4CC(CC(C4)C2)C3)c1 | – | 17.9 | 0.231 µM (active) | – |
| CCCS(=O)(=O)N1CCN(C(=O)c2cccnc2)CC1 | – | – | – | inactive |
| CC1CCCCN1S(=O)(=O)c1ccc2c(c1)CCN2C(=O)CCC(=O)O (stereo not drawn) | -8.2% (inactive) | 10 | – | – |
| CCn1c(C)c(C(C)=O)c(SC)nc1=S | – | -9.08 | 23.1 µM (active) | – |
| OCC1(CCc2ccccc2)CCN(Cc2ccccc2Cl)CC1 | 5.38% (inactive) | 4.39 | – | – |
| CCN(CC)C(=O)c1[nH]cnc1C(=O)N[C@@H](CC(C)C)C(=O)OCc1ccccc1 | – | -10.8 | – | inactive |
| Cc1ccc(OCC(=O)NNC(=O)c2cccnc2)cc1C | -5.08% (inactive) | 0.125 | – | – |
| O=C(c1ccc(N2CCN(C(=O)c3ccccc3)CC2)cc1)c1cccc(F)c1 | – | 0.901 | 2.06 µM (active) | – |
| CN(C)C(=S)Nc1cccc(F)c1 | -8.92% (inactive) | 0.661 | – | – |
| CCOc1ccccc1C(=O)Nc1ccc(S(=O)(=O)Nc2nccc(C)n2)cc1 | 0.0239% (inactive) | -4.06 | – | – |
| Cc1cc(C)nc(NS(=O)(=O)c2ccc(NC(=O)CN3C(=O)S/C(=C\c4ccccc4)C3=O)cc2)n1 | – | 8.32 | – | inactive |
| COC(=O)c1c(NC(=O)CCl)sc(C(=O)N2CCOCC2)c1C | – | -18.1 | 0.651 µM (active) | – |
| CC(=O)NCCc1nc2ccccc2n1CCOc1ccccc1 | 6.98% (inactive) | 18.1 | – | – |
| COC(=O)c1ccc(NC(=O)CN2CCCC2)cc1 | -7.98% (inactive) | -13.3 | – | – |
| Cc1ccc(OCCn2cc(C(=O)O)c3ccccc32)cc1 | -6.41% (inactive) | 6.58 | – | – |
| Cc1cc(NC(=O)CCC(=O)N(CC(=O)NCC2CCCO2)c2ccc3c(c2)OCCO3)no1 (stereo not drawn) | 1.58% (inactive) | 10.4 | – | – |
| CCc1c(C)sc(NC(=S)NC(C)C2CCCO2)c1C(=O)OC (stereo not drawn) | – | 8 | – | inactive |

| Structure (SMILES) | lipid storage change, negative = inhibition | cell number change [%] | Potency | outcome |
| --- | --- | --- | --- | --- |
| CCC1(C)CC(CC(=O)O)(c2ccccc2OC)CCO1 (stereo not drawn) | – | -13.5 | 29.1 µM (active) | – |
| COc1ccc([C@H]2CC(=O)C=C(c3ccc(OC)c(F)c3)C2)cc1 | – | 1.81 | 0.731 µM (active) | – |
| COC(=O)c1c(NC(=O)CSc2nnc(C)c(=O)[nH]2)sc(C)c1C | -1.42% (inactive) | -15.8 | – | – |
| CCN(CC(=O)Nc1ccccc1C(F)(F)F)C(=O)CSCc1ccc(C)cc1 | 14.9% (inactive) | 3.04 | – | – |
| Cn1c(SCc2cccc(C#N)c2)nc2ccccc2c1=O | – | 7.25 | – | inactive |
| C=CCNC(=S)/N=c1/ccccn1C | -4.8% (inactive) | -1.1 | – | – |
| COc1ccc(-c2nnc3ccc(SCC(=O)Nc4cc(C)on4)nn23)cc1 | 0.462% (inactive) | 8.27 | – | – |
| O=C(O)c1c(-n2cccc2)sc2c1CCCC2 | 11.6% (inactive) | 1.31 | – | – |
| Cc1ccc(C(C)C)c(OCCN2CCc3ccccc3C2)c1 | -43.6% (inactive) | -16.4 | – | – |
| CCOC(=O)CC1=NS(=O)(=O)c2ccccc2N1 | -1.16% (inactive) | 8.13 | – | – |
| COc1ccc(-c2cc(C(=O)N3CCN(c4ccccc4F)CC3)c3ccccc3n2)c(OC)c1 | – | -25.7 | 3.26 µM (active) | – |
| Cc1ccc(S(N)(=O)=O)c(C)c1-n1cnnn1 | 3.06% (inactive) | 3.24 | – | – |
| Cc1cc(=O)[nH]c(SCC(=O)c2ccc3c(c2)NC(=O)CO3)n1 | 1.83% (inactive) | 4.71 | – | – |
| Cn1ncc(Br)c1C(=O)Nc1ccc(F)cc1F | 7.86% (inactive) | 0.403 | – | – |
| Cc1nn(CC(=O)NC(C)C)c(C)c1[N+](=O)[O-] | 24.3% (inactive) | 17.1 | – | – |
| Cc1ccc(OCC(=O)Nc2cccc(-c3nnc(-c4ccccc4)o3)c2)cc1 | – | 1.35 | – | inactive |
| CNC(C)C#Cc1ccc2oc3cccc(OC)c3c(=O)c2c1 (stereo not drawn) | -27.3% (inactive) | 16.5 | – | – |
| COc1ccccc1CN(C)C(=O)C(c1ccccc1)c1ccccc1 | – | 14.8 | 20.6 µM (active) | – |
| Cc1ccc(CS(=O)(=O)c2ncc(Cl)c(C(=O)Nc3ccc(OC(F)F)cc3)n2)cc1 | – | – | 1.16 µM (active) | – |
| CC(C)CN(C(=O)C1CCCC1)C1CCS(=O)(=O)C1 (stereo not drawn) | -4.14% (inactive) | -27.9 | – | – |
| O=C(Nc1ccc(F)cc1)c1ccccc1 | – | – | – | inactive |
| O=C1/C(=C/c2cccs2)COc2ccccc21 | – | -6.21 | – | inactive |
| CCCS(=O)(=O)N1CCCC(C(=O)NCCc2ccccc2)C1 (stereo not drawn) | 4.64% (inactive) | 1.16 | – | – |

— PubChem BioAssay AID2685 (National Center for Advancing Translational Sciences (NCATS), 2010)
